# Measured values published in ChEMBL document CHEMBL4513141, “CO-ADD screening of NIH (USA) - Clinical Collection” (2021).
# The whole screen tested about 23,000 compounds, of which about 30 (0.1%) showed an effect of 50% or more. The sample holds strong results, similar compounds and a random draw of the others, so the mix is not that of the screen. Entries with a potency or affinity are not part of this list.
# Tested on: Pseudomonas aeruginosa
# Conditions: Concentration 20 uM; ASSAY_TEST Inhibition of Bacterial Growth; detection method Absorption (OD600); MEDIA CAMHB; plate type 384well; NBS; CORNING #3640; time 18 hr
row,SMILES,Inhibition [%]
1,CCOC(=O)OC(C)OC1=C(C(=O)Nc2ccccn2)N(C)S(=O)(=O)c2ccccc21 (stereo unspecified) [AMPIROXICAM],53.02
2,CN1C(C(=O)Nc2ccccn2)=C(O)c2ccccc2S1(=O)=O.O,7.03
3,O=c1c(O[C@@H]2O[C@H](CO)[C@H](O)[C@H](O)[C@H]2O)c(-c2ccc(O)c(O)c2)oc2cc(O)cc(O)c12 [HYPEROSIDE],12.67
4,CCOC(=O)[C@H](CCc1ccccc1)N[C@@H](C)C(=O)N1[C@H](C(=O)O)C[C@@H]2CCC[C@@H]21,53.62
5,Cl.Nc1c2c(nc3ccccc13)CCCC2 [TACRINE HYDROCHLORIDE],19.73
6,Cc1cnc(NC(=O)C2=C(O)c3ccccc3S(=O)(=O)N2C)s1 [MELOXICAM],4.04
7,CCOC(=O)[C@H](CCc1ccccc1)N[C@@H](C)C(=O)N1Cc2ccccc2C[C@H]1C(=O)O.Cl [QUINAPRIL HYDROCHLORIDE],14.62
8,CCOC(=O)[C@@H](CCc1ccccc1)N[C@@H](C)C(=O)N1CCC[C@H]1C(=O)O.O=C(O)/C=C\C(=O)O,1.23
9,O=c1c(O[C@@H]2O[C@H](CO)[C@@H](O)[C@H](O)[C@H]2O)c(-c2ccc(O)c(O)c2)oc2cc(O)cc(O)c12 [ISOQUERCETIN],60.53
10,N[C@@H]1CONC1=O [CYCLOSERINE],60.23
11,C[C@@H]1O[C@@H](OC[C@H]2O[C@@H](Oc3c(-c4ccc(O)c(O)c4)oc4cc(O)cc(O)c4c3=O)[C@H](O)[C@@H](O)[C@@H]2O)[C@H](O)[C@H](O)[C@H]1O [RUTIN],17.85
